SMILES strings stand for the structures. This is part of a sample that, as a whole, favours compounds with a hit. Of some 83,000 tested, about 20% had one in any assay.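 How to read the values: 0–100, growth inhibition (40 = 60% inhibited); 0, no net growth; -100 to 0, cell death (-40 = 40% of starting cells died; -100 = all dead).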 Values without a mark were called inactive. The source made the active and inactive calls. Rule for the calls: active = growth percent below 10; inactive = the rest.

What all share (assay): NCI-60 one-dose screen, 48 h (100 = growth as untreated, 0 = no growth, -100 = all killed)
What all share (conditions): 10 µM unless noted

In experiment [1] the test system is SK-MEL-2 melanoma.
Experiment [2] relates to EKVX NSCLC.
The test system of experiment [3] is SN12C renal.
In experiment [4] the test system is UO-31 renal.
For experiment [5], the system named is TK-10 renal.
In experiment [6] the test system is ACHN renal.
The test system of experiment [7] is CAKI-1 renal.
Experiment [8] has as its system A498 renal.
Experiment [9] concerns CCRF-CEM leukemia.
Experiment [10] concerns MOLT-4 leukemia.

Consider `O=C(Nc1ccc(CN2CCOCC2)cc1)c1[nH]ncc1Nc1ncnc2sccc12`, for which the growth in [1] is 2.93% (active); in [2], 13.4%; in experiment [3] it was 10.4%; in experiment [4] it was 8.4% (active); in experiment [5] it was 8.06% (active); in [6], 2.49% (active). The growth in [7] was 13.2%; in experiment [8], -36.8% (active); in experiment [9], 5.37% (active); in [10] it was -2.6% (active).
Turning to `Cc1ccc(N)cc1F`, the growth in experiment [1] is 97.1%; in experiment [2] it was 98%; in [3], 96%; in experiment [4], 92.6%; in [5], 123%; in experiment [6], 99.8%. Also, the growth was 74.5% in experiment [7], 98.2% in [8], 102% in experiment [9] and 92.3% in experiment [10].
`COC(=O)[C@H](C(C)C)n1c(=O)c2cc(OC)c(OC)cc2c2cnc3[nH]ccc3c21`: the growth in experiment [1] is 89.7%; in [2], 47.5%; in experiment [3] it was 43.5%; in [4] it was 22%; in [5] it was 51.1%; in experiment [6], 34%. Also, the growth is 30.5% in experiment [7], -40.3% (active) in [8], 39% in experiment [9] and 1.15% (active) in [10].
For the compound `CCCCCCNC(=O)Oc1ccc(/C(=C(\C)c2ccccc2)c2ccc(OCCN(CC)CC)cc2)cc1`, the growth was 86.6% in [1]; 90.5% in experiment [2]; 73% in experiment [3]; 28.8% in [4]; 76.1% in experiment [5]; 88.1% in experiment [6]. In addition, the growth in [7] is 77%; in [8] it was 81.7%; in experiment [9], 40.5%; in experiment [10], 20.3%.
With `Cc1nn(-c2ccccc2)c2nc(C)n(-c3ccc(Br)cc3)c(=O)c12`, the growth in [1] is 26.6%; in experiment [2] it was 32.1%; in [3], 48.6%; in experiment [4], 34.1%; in experiment [5], 53.1%; in experiment [6], 44.8%. Moreover, the growth in experiment [7] was 26.9%; in experiment [8], -30.4% (active); in experiment [9], 13.6%; in experiment [10], 19.8%.
Take `NC(=S)N/N=C/c1ccc(OCc2ccccc2)cc1`: the growth is 54.2% in [1]; 74.8% in [2]; 70.6% in experiment [3]; 22.8% in experiment [4]; 60.2% in experiment [5]; 67% in experiment [6]. The growth in [7] is 68.2%; in [8] it was 71.5%; in [9], 39.1%; in experiment [10], 32.1%.
As for `Cc1ccc(Nc2nc(N)nc(Nc3ccc4ccccc4c3)n2)cc1`, the growth in experiment [1] was 50.6%; in [2], 72.1%; in [3] it was 40.3%; in [4], 46.4%; in [5] it was 69%; in experiment [6], 46.6%. In addition, the growth was 30.3% in [7], 17.6% in [8], 27.8% in experiment [9] and 47.9% in [10].
On to `N#Cc1c(N)nc(N)nc1Nc1ccc(Br)cc1`, for which the growth in experiment [1] was 91.1%; in experiment [2], 44.1%; in experiment [3], 85.1%; in experiment [4] it was 65.6%; in experiment [5] it was 125%; in experiment [6] it was 89%. Further, the growth in experiment [7] is 80.1%; in experiment [8] it was 106%; in experiment [9], 61.1%; in experiment [10], 76.5%.
Consider `Cc1ccc2c(c1)C(=O)c1c-2c(OCCCN(C)C)nc2ccccc12`, for which the growth in experiment [1] was 44.7%; in experiment [2] it was 28.4%; in experiment [3], 19.4%; in experiment [4] it was 3.12% (active); in [5], 37.2%; in [6] it was -6.51% (active). Also, the growth in [7] was 24.2%; in experiment [8] it was 33.3%; in experiment [9], 19.3%; in experiment [10], -10.5% (active).
As for `C[C@@]1(N2C(=O)OC[C@@H]2c2ccccc2)C(=O)N([C@H](CC(=O)N2CCC(N3CCCCC3)CC2)C(=O)NCc2cccc(C(F)(F)F)c2)[C@@H]1/C=C/c1ccccc1`, the growth is 64.8% in [1]; 71.7% in experiment [2]; 74.3% in experiment [3]; 57.8% in experiment [4]; 79.1% in [5]; 75.2% in experiment [6]. Besides, the growth is 82.8% in [7], 52.3% in [8], 42.6% in [9] and 10.7% in experiment [10].
With `COc1cc(OC)c(/C=C/S(=O)(=O)Cc2ccc(OC)c(N)n2)c(OC)c1`, the growth was 8.32% (active) in experiment [1]; 37.3% in experiment [2]; 24.3% in [3]; 31.9% in [4]; 33.7% in experiment [5]; 28.3% in experiment [6]. For the same compound, the growth in [7] was 25.5%; in [8] it was -1.72% (active); in experiment [9] it was 9.98% (active); in [10] it was 2.56% (active).
Turning to `CC[C@H](Nc1ncnc(N)c1C(N)=O)c1nc2cccc(NCc3ccc(C(=O)NO)cc3)c2c(=O)n1-c1ccccc1`, the growth was 82.8% in experiment [1]; 99.7% in [2]; 81.5% in experiment [3]; 71.8% in experiment [4]; 69.9% in experiment [5]; 91% in [6]. The growth in [7] was 93.2%; in [8], 90.8%; in experiment [9], 33%; in experiment [10], 67.8%.
For `CC/C(Cc1ccccc1)=C(\c1ccc(OCCN2CCCC2)cc1)c1ccc(OC(C)=O)cc1`, the growth in experiment [1] was 104%; in experiment [2] it was 80.3%; in experiment [3], 83.4%; in experiment [4], 72.3%; in [5], 88.7%; in experiment [6], 89.7%. Moreover, the growth was 86.6% in experiment [7], 87.9% in experiment [8], 88.1% in [9] and 55.2% in experiment [10].
`Nc1cccc(NC(=O)C(=O)Nc2cccc(N)c2)c1`: the growth in experiment [1] was 97.6%; in experiment [2], 94%; in experiment [3] it was 88.6%; in [4] it was 84.4%; in [5] it was 122%; in experiment [6] it was 85.8%. Also, the growth in experiment [7] is 78.1%; in [8] it was 89.6%; in experiment [9] it was 97.9%; in [10] it was 98.1%.

These data come from PubChem BioAssay (NCI).
